Smad3 FoxH1 inh – blocks human Smad3 binding to FoxH1 peptide; P84022; TR-FRET Smad3/Dy647-FoxH1 peptide binding, europium anti-His; inhibition, % at 25 µM; 88,000 tested, 0.29% active;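 active = compounds that reduce the energy-transfer binding signal between the protein and its labelled peptide by more than half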;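 note: 0% = Smad3 plus labelled peptide maximal FRET and 100% = peptide-only background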
Target sequence (P84022 whole entry, looked up): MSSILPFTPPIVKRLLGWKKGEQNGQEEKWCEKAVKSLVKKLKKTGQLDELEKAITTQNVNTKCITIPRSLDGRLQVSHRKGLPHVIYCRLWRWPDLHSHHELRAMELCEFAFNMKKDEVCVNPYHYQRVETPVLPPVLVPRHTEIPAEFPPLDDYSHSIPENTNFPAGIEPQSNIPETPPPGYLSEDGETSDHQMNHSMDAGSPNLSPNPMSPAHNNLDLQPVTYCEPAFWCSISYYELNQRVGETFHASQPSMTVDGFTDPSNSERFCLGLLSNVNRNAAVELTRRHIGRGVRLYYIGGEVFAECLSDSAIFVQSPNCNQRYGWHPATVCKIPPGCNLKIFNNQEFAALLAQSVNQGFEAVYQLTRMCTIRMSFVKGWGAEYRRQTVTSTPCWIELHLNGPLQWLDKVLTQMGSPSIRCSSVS
IL1B cytotox – toxic to HUVEC cells under IL-1B stimulation; HUVEC cell count loss, Hoechst imaging, IL-1B stimulated; cell count reduction, % at 2 µM; 94,000 tested, 0.41% active; AID 845;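 active = cell count reduction more than 3 SD above the screen-wide mean, cut at about 70% in these data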;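 note: normalized per plate to untreated control cells as the no-loss baseline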
IL1B NFkB inh – blocks IL-1B driven NFkB nuclear translocation in HUVEC cells; HUVEC IL-1B NFkB p65 nuclear translocation imaging; inhibition, % at 2 µM; 94,000 tested, 0.43% active;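 active = inhibition above about 30% together with a positive call from visual inspection of the well image, limit read from the data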;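 note: nuclear over cytoplasmic p65 intensity ratio measured by imaging; 0% = IL-1B stimulated DMSO wells and 100% = unstimulated DMSO wells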
IL1B NFkB pot – enhances IL-1B driven NFkB nuclear translocation; HUVEC IL-1B NFkB p65 nuclear translocation imaging; activation, % at 2 µM; 94,000 tested, 0.3% active; AID 819;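 active = activation above 40%, about the mean plus 3 SD, also judged a hit on visual image review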;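 note: percent activation is computed from the nuclear over cytoplasmic p65 intensity ratio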
Active calls of the source: *; · = not tested or not shown; [ ] = remark or other dose. Only some compounds are listed: those with a hit (about 1.2% of all), similar ones and a draw of the others.

SMILES | Smad3 FoxH1 inh | IL1B cytotox | IL1B NFkB inh | IL1B NFkB pot
COc1ccc(Cl)cc1NC(=O)CC(C)c1ccccc1 (stereo not drawn) | 9 | 80* | 97* | -97
NC(=O)NCCS[C@H]1CCCC[C@@H]1O | 12 | · | · | ·
CN(C)CN1C(=O)S/C(=C2\C(=O)N(CN(C)C)c3ccccc32)C1=O | 15 | · | · | ·
NC(N)=N/N=C/c1ccc(C2CCNCC2)cc1 | 50 | · | · | ·
CC(=O)Nc1ccc2c(c1)/C(=C/c1ccc([N+](C)(C)C)cc1)c1ccccc1-2 | 93* | · | · | ·
CCOc1cc(S(=O)(=O)N2CCCCCC2)ccc1F | -2 | 16 | -1 | 1
COc1cccc(N2CCN(c3c4c(nc5ncnn35)CCC4)CC2)c1 | -2 | 36 | 30* | -30
CN1CCc2nc(N)nc(-c3nc(N)nc4c3CN(C)CC4)c2C1 | 23 | · | · | ·
CC(C)n1c(NCc2nc3ccccc3n2C)nc2ccccc21 | 6 | -13 | 6 | -6
COc1ccc(N2CCN(C(CNC(=O)c3ccco3)c3cccnc3)CC2)cc1 (stereo not drawn) | -6 | -12 | -40 | 40*
O=C(CCc1nc2ccccc2[nH]1)NCc1ccc2c(c1)OCO2 | -1 | · | · | ·
CCOC(=O)C1C(=O)NC(N2CCCCC2)=NC1c1ccccc1 (stereo not drawn) | -1 | · | · | ·
CS(=O)(=O)Nc1ccc(Nc2c3ccccc3nc3ccccc23)cc1 | 58* | · | · | ·
CCCNC(=O)CC1Sc2ccccc2NC1=O (stereo not drawn) | 9 | -7 | -43 | 43*
CNC(=O)CCCc1nc(-c2ccccc2Cl)no1 | 0 | 4 | -65 | 65*
NC(=O)CCCc1nc(-c2ccccc2Cl)no1 | 10 | -16 | 14 | -14
C=CCc1cc(Cl)ccc1OCCN(C)C | · | 85* | -3 | 3
O=C(c1sc2ccccc2c1Cl)N(Cc1ccccc1)C1CCS(=O)(=O)C1 (stereo not drawn) | -10 | 10 | 66* | -66
Cc1cc2c(cc(C(=O)O)n2C)s1 | -6 | -12 | -8 | 9
CCC(c1nnnn1C1CCCC1)N1CCN(Cc2ccccc2)CC1 (stereo not drawn) | 0 | -15 | 3 | -3
C=CCSc1nnc2c(n1)OC(c1ccccn1)N(C(C)=O)c1ccccc1-2 (stereo not drawn) | -10 | -31 | -27 | 27
CC(=NC1CCCCC1)c1ccccc1O | 16 | · | · | ·
COc1ccc(-n2c(Cc3cccn3C)nnc2SCC(=O)NCC2CCCO2)cc1 (stereo not drawn) | -1 | 11 | 37* | -37
CCOc1cc(N2CCOCC2)c(OCC)cc1NC(=O)Cc1cccc2ccccc12 | · | 20 | -63 | 63*
CCC(C)NS(=O)(=O)c1ccc(OCC(=O)NCc2cccnc2)cc1 (stereo not drawn) | -8 | 80* | 98* | -98
SMILES | Smad3 FoxH1 inh | IL1B cytotox | IL1B NFkB inh | IL1B NFkB pot
CC(C)c1nc(SCC(=O)NCc2ccc3c(c2)OCO3)c2c(=O)n(C)c(=O)n(C)c2n1 | -6 | · | · | ·
C=CCN1C(c2ccccc2)=CS/C1=C(\C#N)c1nnc2n1CCCCC2 | 51* | · | · | ·
O=C(NC1CCCC1)C(c1ccccc1)N(C(=O)c1ccno1)c1ccccc1 (stereo not drawn) | 7 | 73* | 46* | -46
CCc1ccc(NC(=O)c2cccnc2)cc1 | 13 | -44 | 1 | -1
CCn1c(SCC(=O)N(C(C)C)C(C)C)nnc1-c1cc2ccccc2cc1O | -2 | 6 | -60 | 60*
O=C1CCCN1CCCNc1ncnc2c1[nH]c1ccc(Cl)cc12 | -8 | 21 | -24 | 24
O=C(NC1CC1)C1CC(=O)N(C2CCCCC2)C1 (stereo not drawn) | 9 | 5 | -121 | 121*
CC1=C(CC(=O)c2ccc(Cl)cc2)C(=O)c2ccccc2C1=O | · | 13 | -14 | 14
Cc1ccc2nc(NC(=O)CN(C)S(=O)(=O)c3ccc(Br)s3)sc2c1 | -9 | 29 | 38* | -38
COc1ccc2c(c1)C1(Nc3ccccc3-c3nc4ccccc4n31)C(=O)N2 (stereo not drawn) | 4 | 71* | 16 | -16
Cc1cc2c3c(c1)C1(SCC(=O)N1c1ccc(F)cc1)C(=O)N3C(C)(C)CC2C (stereo not drawn) | 1 | -12 | 34* | -34
CCCCC[n+]1ccn(-c2nc3ccccc3nc2[N-]S(=O)(=O)c2ccc(C)cc2)c1 | 2 | 82* | 98* | -98
CCCCNS(=O)(=O)c1ccc(OC)c(C)c1 | 2 | -12 | 1 | -1
Cc1noc(NC(=O)Nc2ccccc2F)c1C#N | 6 | · | · | ·
CCO/C(=C/c1sc2ccc(OC)cc2[n+]1CCCS(=O)(=O)[O-])CC | -1 | 15 | 7 | -7
CN(C)CCOC(=O)Cc1ccc(Cl)cc1 | -5 | 10 | 22 | -22

Bioassay records from PubChem.
